The results in this text go back to PubChem BioAssay (EPA / NIEHS).

The nature of assay [1]: CCTE_Shafer_MEA_dev_per_burst_interspike_interval: CCTE's Neural Network Formation Assay for Burst Interspike Interval, Shafer Lab (AID 2284044; active = hit-call score of the fitted dose curve at least 0.9, where 1 is the maximum; inactive = score below 0.9;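 also: mean spike spacing inside bursts as AUC over recordings on days 5 7 9 12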;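 as to AC50: potency for a decrease of within-burst interspike interval below DMSO level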). The method in brief:
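Rat cortical primary cultures, 16 electrodes/well; compound from plating, renewed with full media change DIV 5 and 9. Spikes via adaptive detector; per-burst ISI well-mean over active bursting electrodes; AUC of DIV 5/7/9/12 recordings; loss-direction fit vs DMSO.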

Assay [2] can be described thus: CCTE_Shafer_MEA_dev_active_electrodes_number: CCTE's Neural Network Formation Assay for Number of Active Electrodes, Shafer Lab (AID 2284040).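 As to AC50: potency for loss of active electrodes versus DMSO so lower counts are hits.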 The method in brief: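 Primary rat cortical neurons on 16-electrode MEA wells, exposed from day 0 through day 12 with compound renewed at DIV 5 and 9 feeds. Active electrodes (mean firing ≥5 spikes/min) counted at DIV 5, 7, 9, 12; trapezoidal AUC across days, loss-of-signal versus DMSO.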

Assay [3] can be described thus: CCTE_Shafer_MEA_dev_bursting_electrodes_number: CCTE's Neural Network Formation Assay for Number of Bursting Electrodes, Shafer Lab (AID 2284043).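 As to AC50: potency is for loss of bursting electrodes relative to DMSO.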 The essentials:
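Primary rat cortical neurons were cultured on PEI-coated 48-well MEA plates (16 electrodes/well) and exposed from plating through day 12, with compound renewed at feeds on DIV 5 and 9. Electrodes bursting ≥1 per 2 min were counted on DIV 5, 7, 9, 12; trapezoidal AUC taken.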

Assay [4] can be described thus: CCTE_Deisenroth_AIME_384WELL_CTox_Inactive: Cytotoxicity Assessment (CTOX) in CCTE's 384-well Estrogen Receptor Transactivation Assay without AIME metabolic competence (metabolism negative), Deisenroth Lab (AID 2284039).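 Also: cell viability via live-cell protease substrate cleaved to fluorescent probe; cells exposed 24 h to medium preincubated 2 h with alginate-water beads without S9; loss of fluorescence signal means loss of viability.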 The essentials: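 Metabolism-negative arm: chemicals (10-point, 0.002 - 200 uM) preincubated 2 h with alginate-water lids, medium moved onto VM7Luc4E2 cells for 24 h. Fluorescent live-cell protease readout; bidirectional curve fit.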

Each structure is given as a SMILES string. Results filed as inconclusive are left out. A structure can be active in one record and inactive in another. Activity calls are given as the source filed them. The calls were made as follows, unless noted: active = hit-call score of the fitted dose curve at least 0.9, where 1 is the maximum; inconclusive = response in the unintended direction; inactive = score below 0.9.

As for `FC(F)=C(F)C(F)(F)C(F)(F)C(F)(F)C(F)F`, the molecule was called inactive in assay [1].
Regarding `CN(Cc1cnc2nc(N)nc(N)c2n1)c1ccc(C(=O)N[C@@H](CCC(=O)O)C(=O)O)cc1`, the AC50 in assay [2] was 30.3 nM (active); in assay [3], 20.9 nM (active); in assay [1], 2980 nM (active).
For the molecule `O=CC(F)(F)C(F)(F)C(F)(F)F`, the call in assay [2], in assay [3] and in assay [1] was inactive.
Consider `FCOC(C(F)(F)F)C(F)(F)F`, for which the result in assay [2], in assay [3] and in assay [1] was inactive.
On to `Cc1ccc(S(=O)(=O)O)cc1`, for which the molecule was called inactive in assay [4].
On to `O=C(OC(=O)C(F)(F)C(F)(F)F)C(F)(F)C(F)(F)F`, for which the result in assay [2], in assay [3] and in assay [1] was inactive.
On to `OCC(F)(F)C(F)(F)C(F)(F)C(F)(F)C(F)(F)C(F)(F)C(F)(F)C(F)(F)C(F)(F)C(F)(F)C(F)(F)F`, for which the AC50 in assay [2] is 15000 nM (active); in assay [3], 6730 nM (active). Moreover, the result in assay [2], in assay [3] and in assay [1] was inactive.
Regarding `O=CC(F)(F)C(F)(F)C(F)(F)C(F)F`, the result in assay [2], in assay [3] and in assay [1] was inactive.
With `O=C(F)C(F)(F)C(F)(F)C(F)(F)C(=O)F`, the call in assay [2], in assay [3] and in assay [1] was inactive.
Consider `O=C(F)C(F)(F)C(F)(F)C(F)(F)C(F)F`, for which the outcome in assay [2], in assay [3] and in assay [1] was inactive.
With `CN(CCO)S(=O)(=O)C(F)(F)C(F)(F)C(F)(F)C(F)(F)C(F)(F)C(F)(F)C(F)(F)C(F)(F)F`, the molecule was classed as inactive in assay [3] and in assay [1].
`COC(=O)C(F)(F)C(F)(F)C(F)(F)C(F)(F)C(F)(F)F`: the molecule was called inactive in assay [1].
As for `Nc1ccn([C@@H]2O[C@H](CO)[C@@H](O)C2O)c(=O)n1` (some centres not stated), the AC50 was 472 nM (active) in assay [2], 333 nM (active) in assay [3] and 850 nM (active) in assay [1].
Consider `O=C(C=C(O)C(F)(F)F)C(F)(F)F`, for which the call in assay [3] and in assay [1] was inactive.
For `O=C(CC(=O)C(F)(F)C(F)(F)C(F)(F)F)c1cccs1`, the AC50 is 8830 nM (active) in assay [2] and 8130 nM (active) in assay [3]. In addition, in assay [1], the molecule was called inactive.
On to `CC(C)[C@@H]1CC[C@@H](C)C[C@H]1O`, for which the call in assay [4] was inactive.
For the molecule `C=CC(F)(F)C(F)(F)C(F)(F)C(F)(F)F`, the molecule was classed as inactive in assay [2], in assay [3] and in assay [1].
Regarding `O=P(O)(O)CCC(F)(F)C(F)(F)C(F)(F)C(F)(F)C(F)(F)C(F)(F)F`, the outcome in assay [1] was inactive.
Take `NC(C(F)(F)F)C(F)(F)F`: the call in assay [2], in assay [3] and in assay [1] was inactive.

As usually defined, the AC50 is the concentration at which the activity in the assay is half-maximal.
